Results filed as inconclusive are left out. Calls come from the whole dose curve; as a rule, active = well fitted activation curve with a large enough effect; inconclusive = small, poorly fitted or top-dose-only effect; inactive = no such curve, though single readings can be large or run the other way.
Molecular target: Rap guanine nucleotide exchange factor 3 (Homo sapiens) (UniProt O95398)
Assay: Confirmatory qHTS for agonist of cAMP-regulated guanine nucleotide exchange factor 3 (EPAC1) (AID 1645881);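 note: EPAC1 catalysed release of BODIPY-GDP from Rap1B seen as fluorescence loss; 100% = effect of cAMP agonist control; nearly all actives have a fitted effect of over 75% in size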
Conditions: EPAC1 Rap1B BODIPY-GDP exchange fluorescence; series mostly up to 154 µM; activation: at the top concentration

Rap guanine nucleotide exchange factor 3 (Homo sapiens), sequence (O95398 whole entry, looked up): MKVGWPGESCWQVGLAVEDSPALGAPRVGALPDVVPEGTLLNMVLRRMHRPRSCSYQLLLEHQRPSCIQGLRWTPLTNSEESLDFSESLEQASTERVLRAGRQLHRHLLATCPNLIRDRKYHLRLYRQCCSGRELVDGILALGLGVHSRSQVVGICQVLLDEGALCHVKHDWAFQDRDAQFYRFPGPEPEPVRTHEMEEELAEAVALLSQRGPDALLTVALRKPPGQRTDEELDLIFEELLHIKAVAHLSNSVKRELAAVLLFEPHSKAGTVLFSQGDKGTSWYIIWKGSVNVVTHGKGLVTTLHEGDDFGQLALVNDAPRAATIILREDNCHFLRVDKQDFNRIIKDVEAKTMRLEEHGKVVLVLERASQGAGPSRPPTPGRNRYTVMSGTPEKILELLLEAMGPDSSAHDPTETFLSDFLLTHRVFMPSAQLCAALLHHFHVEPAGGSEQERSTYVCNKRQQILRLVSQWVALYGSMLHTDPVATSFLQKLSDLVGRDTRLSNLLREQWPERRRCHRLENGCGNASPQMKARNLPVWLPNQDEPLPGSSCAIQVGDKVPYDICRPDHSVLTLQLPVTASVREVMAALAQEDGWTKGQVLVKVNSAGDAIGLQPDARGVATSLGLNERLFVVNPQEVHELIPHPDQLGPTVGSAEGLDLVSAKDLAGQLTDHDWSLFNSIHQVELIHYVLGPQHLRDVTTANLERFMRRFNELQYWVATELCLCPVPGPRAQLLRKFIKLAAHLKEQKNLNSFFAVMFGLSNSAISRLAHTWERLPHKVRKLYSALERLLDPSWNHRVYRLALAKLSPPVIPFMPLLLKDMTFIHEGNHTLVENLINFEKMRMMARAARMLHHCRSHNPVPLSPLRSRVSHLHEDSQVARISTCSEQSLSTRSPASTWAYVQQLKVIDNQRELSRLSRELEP

activation, inactive:
Cc1cccc(C(=O)OCC(=O)c2ccc(CC(=O)N3CCOCC3)s2)c1C 12.5%, CCc1nc2c(OCc3ccc(OC)cc3)cccn2c1N(C)C(=O)c1ccc(OC)cc1 27.7%, Cc1cccc(N2CCN(C(=O)c3[nH]c(C(F)(F)F)nc3-c3ccccc3)CC2)c1C 14.1%, Cc1ccc(Nc2nnc(-c3ccc(C)c(S(N)(=O)=O)c3)c3ccccc23)cc1 4.4%, CCOC(=O)C1=C(C)NC(C)=C(C(=O)OCC)C1c1cccc([N+](=O)[O-])c1 20.6%, COc1ccc(S(=O)(=O)/N=C2/NC(=O)/C(=C\c3cc(OC)c(OC)cc3[N+](=O)[O-])S2)cc1 2.42%, COc1cc(NC(=O)c2cc3nc(-c4ccccc4)cc(-c4ccccc4)n3n2)cc(OC)c1OC 6.74%, Cc1csc(NC(=O)CSc2sc3c(O)cc(=O)[nH]c3c2C#N)n1 8.08%, O=c1[nH]cc(N=Cc2cc(Cl)cc(Cl)c2O)c(=O)[nH]1 -4.64%, Cc1ccccc1/C=C1\SC(=S)N(/N=C/c2cc([N+](=O)[O-])ccc2O)C1=O -4.05%, CSc1cccc(N2CC(C(=O)Nc3cccc(S(=O)(=O)N4CCCC4)c3)CC2=O)c1 (stereo not given) 8.85%, O=C1/C(=C/c2cccs2)COc2ccccc21 22.5%, C[C@@H]1CN([C@@H](C)CO)C(=O)c2ccccc2-c2ccccc2CO[C@@H]1CN(C)S(=O)(=O)c1ccc(C(F)(F)F)cc1 -32.9%, CCCCn1c(COc2cccc(OC)c2)nc2ccccc21 19.7%, O=C(NC1(O)C(=O)c2ccccc2C1=O)c1ccc(C(F)(F)F)cc1 -7.66%, Fc1ccc(/C=C2\CCCC3=C2Nc2ncnn2C3c2ccc(F)cc2)cc1 (stereo not given) 20.5%, CCCN1CCN(c2ncnc3sc(C(=O)Nc4ccc(OC(F)(F)F)cc4)c(C)c23)CC1 -32.2%, Cc1ccc(NC(=O)c2sc3nc(-c4ccncc4)ccc3c2N)cc1 16%, Clc1cccc(Cc2c(-c3ccco3)nc3ccc(Br)cn23)c1 8.47%, CCN(C(=O)Cn1c(C(=O)OC)cc2sccc21)c1cccc(C)c1 12.5%, NS(=O)(=O)c1ccc2c(c1)C1C=CCC1C(C1CC=CCC1)N2 (stereo not given) 12%, CN(C)c1ccc(/C=C/c2cc[n+](C)c3ccccc23)cc1 0.71%, O=C1CCC[C@@H]2CC(N(Cc3cc4ccccc4s3)c3ccccc3)C[C@@H]3CCN1[C@H]23 (stereo not given in full) 13.5%, CN(C)S(=O)(=O)N(CC(=O)NCCSc1ccc(Cl)cc1)c1ccccc1 -5.55%, O=C(CC(c1ccccc1)c1cc(Cl)ccc1O)N1CCCC1 (stereo not given) 7.84%

Molecular target: Rap guanine nucleotide exchange factor 4 (Homo sapiens) (UniProt Q8WZA2)
Sequence (Q8WZA2 whole entry, looked up): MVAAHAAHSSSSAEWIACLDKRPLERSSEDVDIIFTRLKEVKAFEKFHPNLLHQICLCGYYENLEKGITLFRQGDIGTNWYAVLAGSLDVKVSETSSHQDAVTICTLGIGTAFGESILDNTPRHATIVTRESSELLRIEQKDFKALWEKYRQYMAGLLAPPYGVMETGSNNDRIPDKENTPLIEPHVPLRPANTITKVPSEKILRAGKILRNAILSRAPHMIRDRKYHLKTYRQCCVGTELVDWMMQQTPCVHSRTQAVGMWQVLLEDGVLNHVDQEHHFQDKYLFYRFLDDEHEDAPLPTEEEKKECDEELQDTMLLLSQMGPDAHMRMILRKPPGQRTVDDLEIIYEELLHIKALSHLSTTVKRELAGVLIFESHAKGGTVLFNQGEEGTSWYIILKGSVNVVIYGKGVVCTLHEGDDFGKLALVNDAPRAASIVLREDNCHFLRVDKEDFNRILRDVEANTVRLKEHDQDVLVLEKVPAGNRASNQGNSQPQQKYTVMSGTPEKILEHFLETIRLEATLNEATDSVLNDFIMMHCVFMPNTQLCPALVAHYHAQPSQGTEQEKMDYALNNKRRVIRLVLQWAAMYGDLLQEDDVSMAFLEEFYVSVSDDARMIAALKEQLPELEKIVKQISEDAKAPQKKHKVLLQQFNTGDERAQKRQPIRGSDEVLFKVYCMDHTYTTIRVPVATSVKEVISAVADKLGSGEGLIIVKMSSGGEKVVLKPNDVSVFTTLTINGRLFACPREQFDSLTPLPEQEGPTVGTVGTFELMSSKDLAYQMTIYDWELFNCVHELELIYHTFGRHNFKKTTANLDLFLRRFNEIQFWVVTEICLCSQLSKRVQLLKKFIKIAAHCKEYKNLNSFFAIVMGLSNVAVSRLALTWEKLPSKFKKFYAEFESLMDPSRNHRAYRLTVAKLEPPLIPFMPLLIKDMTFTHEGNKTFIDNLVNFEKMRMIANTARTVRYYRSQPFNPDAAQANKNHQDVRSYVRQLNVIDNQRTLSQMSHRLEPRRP
Assay: Confirmatory qHTS for agonist of cAMP-regulated guanine nucleotide exchange factor 4 (EPAC2) (AID 1645884);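 note: nucleotide exchange releases bodipy-GDP from Rap1 and this lowers its fluorescence; % is set by controls: 0 for no effect and ±100 for the full control effect; nearly all actives have a fitted effect of over 65% in size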
Conditions: EPAC2 GEF activity, Rap1B-BODIPY-GDP fluorescence; series mostly up to 154 µM; activation: at the top concentration

activation, inactive:
N#C/C(=C/C1=C(N2CCOCC2)C(=C/c2cccc([N+](=O)[O-])c2)/CC1)C(=O)Nc1ccccc1F 1.67% [at 17.1 µM, percent relative to cAMP agonist control], NC(=O)C1CCN(C(=O)c2ccc3c(=O)n(Cc4cccc(Br)c4)c(=S)[nH]c3c2)CC1 7.22% [at 17.1 µM, percent relative to cAMP agonist control], CC(C)CNc1ncnc2onc(-c3ccc(Cl)cc3)c12 -11.8% [at 83.8 µM, percent relative to cAMP agonist control], COCOCCn1cc(CN2CCS(=O)(=O)N(Cc3ccc(-c4ccccc4)cc3)C(CC(C)C)C2=O)nn1 (stereo not given) 4.12% [at 17.1 µM, percent relative to cAMP agonist control], CCOC(=O)c1ccc(NC(=S)NNC(=O)C2(C)CC2(Cl)Cl)cc1 (stereo not given) 2.12%, CC(=O)C(=Cc1ccc(Cl)cc1)C(=O)c1ccccc1 0.622%, CC(=O)c1ccc(OCc2nnn(CC(=O)NS(=O)(=O)c3ccc(C)cc3)c2-c2ccccc2)cc1 1.38% [at 17.1 µM, percent relative to cAMP agonist control], COc1ccc(NC(=O)Cn2ncc(Cl)c(Cl)c2=O)cc1S(=O)(=O)N1CCOCC1 -6.12% [at 17.1 µM, percent relative to cAMP agonist control], Cc1ccc(O)c(-c2n[nH]c3c2C(c2ccc(F)cc2)N(Cc2ccco2)C3=O)c1 (stereo not given) -16.1% [at 83.8 µM, percent relative to cAMP agonist control], O=c1cc(-c2ccccc2)[nH]n1-c1nc2ccccc2s1 11.1% [at 17.1 µM, percent relative to cAMP agonist control], Cc1ccnc(NC(=O)C2CCN(S(=O)(=O)c3cccc(C(F)(F)F)c3)CC2)c1 2.84%, O=C(c1[nH]c(C(F)(F)F)nc1-c1ccccc1)N1CCC(C(O)(c2ccccc2)c2ccccc2)CC1 -1.58%, CCc1nc2ccc(C(=O)Nc3ccc(OC)c(OC)c3)cn2c1N(C)CCC(C)C 6.16% [at 17.1 µM, percent relative to cAMP agonist control], Cc1ccc(C)c(Cn2c(C3CC(=O)N(c4ccccc4C)C3)nc3ccccc32)c1 (stereo not given) -46.2% [at 83.8 µM, percent relative to cAMP agonist control], C/C(=N\Nc1ccc([N+](=O)[O-])cc1)c1ccc(O)cc1 8.19%, Cc1cccc(C(=O)OCC(=O)c2ccc(CC(=O)N3CCOCC3)s2)c1C 2.54%, CCc1nc2c(OCc3ccc(OC)cc3)cccn2c1N(C)C(=O)c1ccc(OC)cc1 19%, Cc1cccc(N2CCN(C(=O)c3[nH]c(C(F)(F)F)nc3-c3ccccc3)CC2)c1C 0%, Cc1ccc(Nc2nnc(-c3ccc(C)c(S(N)(=O)=O)c3)c3ccccc23)cc1 -4.37% [at 83.8 µM, percent relative to cAMP agonist control], CCOC(=O)C1=C(C)NC(C)=C(C(=O)OCC)C1c1cccc([N+](=O)[O-])c1 8.4% [at 17.1 µM, percent relative to cAMP agonist control], COc1ccc(S(=O)(=O)/N=C2/NC(=O)/C(=C\c3cc(OC)c(OC)cc3[N+](=O)[O-])S2)cc1 0% [at 17.1 µM, percent relative to cAMP agonist control], COc1cc(NC(=O)c2cc3nc(-c4ccccc4)cc(-c4ccccc4)n3n2)cc(OC)c1OC 5.09%, Cc1csc(NC(=O)CSc2sc3c(O)cc(=O)[nH]c3c2C#N)n1 0%, O=c1[nH]cc(N=Cc2cc(Cl)cc(Cl)c2O)c(=O)[nH]1 -9.7%, Cc1ccccc1/C=C1\SC(=S)N(/N=C/c2cc([N+](=O)[O-])ccc2O)C1=O -2.95%, CSc1cccc(N2CC(C(=O)Nc3cccc(S(=O)(=O)N4CCCC4)c3)CC2=O)c1 (stereo not given) 4.48% [at 17.1 µM, percent relative to cAMP agonist control], O=C1/C(=C/c2cccs2)COc2ccccc21 1.85% [at 17.1 µM, percent relative to cAMP agonist control], C[C@@H]1CN([C@@H](C)CO)C(=O)c2ccccc2-c2ccccc2CO[C@@H]1CN(C)S(=O)(=O)c1ccc(C(F)(F)F)cc1 1.26% [at 17.1 µM, percent relative to cAMP agonist control], CCCCn1c(COc2cccc(OC)c2)nc2ccccc21 -4.69% [at 83.8 µM, percent relative to cAMP agonist control], O=C(NC1(O)C(=O)c2ccccc2C1=O)c1ccc(C(F)(F)F)cc1 -7.21%, Fc1ccc(/C=C2\CCCC3=C2Nc2ncnn2C3c2ccc(F)cc2)cc1 (stereo not given) 4.94% [at 17.1 µM, percent relative to cAMP agonist control], CCCN1CCN(c2ncnc3sc(C(=O)Nc4ccc(OC(F)(F)F)cc4)c(C)c23)CC1 -34.4% [at 83.8 µM, percent relative to cAMP agonist control], Cc1ccc(NC(=O)c2sc3nc(-c4ccncc4)ccc3c2N)cc1 -4.43% [at 83.8 µM, percent relative to cAMP agonist control], Clc1cccc(Cc2c(-c3ccco3)nc3ccc(Br)cn23)c1 2.6% [at 17.1 µM, percent relative to cAMP agonist control], CCN(C(=O)Cn1c(C(=O)OC)cc2sccc21)c1cccc(C)c1 -24.2% [at 83.8 µM, percent relative to cAMP agonist control], NS(=O)(=O)c1ccc2c(c1)C1C=CCC1C(C1CC=CCC1)N2 (stereo not given) 6.51% [at 17.1 µM, percent relative to cAMP agonist control], CN(C)c1ccc(/C=C/c2cc[n+](C)c3ccccc23)cc1 2.69%, O=C1CCC[C@@H]2CC(N(Cc3cc4ccccc4s3)c3ccccc3)C[C@@H]3CCN1[C@H]23 (stereo not given in full) 15.8%, CN(C)S(=O)(=O)N(CC(=O)NCCSc1ccc(Cl)cc1)c1ccccc1 12% [at 83.8 µM, percent relative to cAMP agonist control], O=C(CC(c1ccccc1)c1cc(Cl)ccc1O)N1CCCC1 (stereo not given) 5.06%
